Our source for the growth inhibition values is PubChem BioAssay (NCI).

A short description of assay [1]: NCI Yeast Anticancer Drug Screen. Data for the rad50 strain (AID 155).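 Also: 0% = growth of vehicle-only cultures of the same strain.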 The settings on record: S. cerevisiae rad50 strain growth inhibition; at 50.0 µM; stronger effect = higher value. Put shortly:
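Cells are treated with compound, grown, and their growth is then scored against vehicle-only cultures of the same repair-deficient yeast strain.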

The nature of assay [2]: NCI Yeast Anticancer Drug Screen. Data for the mec2-1 strain (AID 157). To be noted: S. cerevisiae mec2-1 strain, at 50.0 µM, stronger effect = higher value. In a few lines: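 Growth inhibition is read against vehicle-treated controls after compound exposure of the mec2-1 yeast strain, which is defective in DNA damage repair or cell cycle control.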
A short description of assay [3]: NCI Yeast Anticancer Drug Screen. Data for the sgs1 mgt1 strain (AID 161).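 Also: 0% = growth of cultures given vehicle only.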 The settings on record: S. cerevisiae sgs1 mgt1 strain, at 50.0 µM, stronger effect = higher value. In a few lines: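 Compounds are added to genetically altered yeast, and growth is compared with cultures given vehicle alone to give percent inhibition.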
Assay [4] in a line: NCI Yeast Anticancer Drug Screen. Data for the cln2 rad14 strain (AID 165).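 Also: 0% = growth equal to vehicle treated cultures.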 The settings on record: S. cerevisiae cln2 rad14 strain, at 50.0 µM, stronger effect = higher value. In a few lines: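 Growth inhibition, relative to vehicle-treated controls, is the read-out. The test organism is a yeast strain with defined genetic alterations, cln2 rad14.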
The nature of assay [5]: NCI Yeast Anticancer Drug Screen. Data for the bub3 strain (AID 167). To be noted: S. cerevisiae bub3 mutant strain, at 50.0 µM, stronger effect = higher value. Put shortly:
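Part of a panel of yeast mutants defective in DNA damage repair or cell cycle regulation. Each strain is grown with compound, and inhibition is calculated relative to solvent-treated cultures.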

Assay [6] can be described thus: NCI Yeast Anticancer Drug Screen. Data for the mlh1 rad18 strain (AID 175). To be noted: S. cerevisiae mlh1 rad18 strain growth inhibition; at 50.0 µM; stronger effect = higher value. Put shortly:
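Cells of a genetically altered yeast strain, deficient in DNA damage repair, were treated with compound. Their growth was then compared with that of vehicle-treated cultures to give inhibition.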

This is part of a sample that, as a whole, favours compounds with a hit. Of some 79,000 tested, about 15% had one in any assay. Values without a mark were called inactive. The source made the active and inactive calls. Rule as the data show it: active = growth inhibition above about 70%; inactive = the rest.

In the case of `CCN=C(NCC)N(CC)CC`, the growth inhibition in assay [1] is -20.4%; in assay [2], -5.75%; in assay [3] it was -12.8%; in assay [4], -11.6%; in assay [5], 25.3%; in assay [6], -11.8%.

On to `CSc1ncc(C#N)c2nc(-c3ccccc3)nn12`, for which the growth inhibition in assay [1] was 5.6%; in assay [2] it was 13.9%; in assay [3], 3.35%; in assay [4], 8.1%; in assay [5], 12.1%; in assay [6], 18.3%.

As for `NC(CCC(=O)NC(CSCNC(=O)Nc1ccc(Cl)cc1)C(=O)NCC(=O)O)C(=O)O` (stereo unspecified), the growth inhibition is -5.15% in assay [1]; 4.4% in assay [2]; -1.65% in assay [3]; -13.7% in assay [4]; -3.85% in assay [5]; 15.9% in assay [6].

On to `CC(=O)OC1C(C)OC(OC(=O)C2CCC3C(C2)OC2(CC(OC(=O)/C=C/c4ccccc4)C(C)CO2)C32CO2)C(OC2OC(C)C(O)C(O)C2O)C1O` (stereo unspecified), for which the growth inhibition in assay [1] was 1.3%; in assay [2] it was -16.8%; in assay [3], 2.3%; in assay [4] it was 13.5%; in assay [5], 3.65%; in assay [6], -62.9%.

With `CCCCCCCCC1CC(=O)OC1=O` (stereo unspecified), the growth inhibition in assay [1] is 0.05%; in assay [2], 0.55%; in assay [3] it was -0.65%; in assay [4], 7.05%; in assay [5], -1.55%; in assay [6], -2.35%.

Take `CCOCc1cc(Cc2cc(COCC)c3cccnc3c2O)c(O)c2ncccc12`: the growth inhibition in assay [1] is 55.7%; in assay [2] it was 16.7%; in assay [3], 39.6%; in assay [4] it was 10.2%; in assay [5], 0.45%; in assay [6], 16.2%.

For the compound `O=C(Oc1c(Cl)cc([N+](=O)[O-])cc1[N+](=O)[O-])Sc1ccccc1`, the growth inhibition in assay [1] was 99.4% (active); in assay [2], 99.7% (active); in assay [3] it was 99.5% (active); in assay [4], 99.2% (active); in assay [5] it was 99.5% (active); in assay [6] it was 99.5% (active).

`Cc1ccc(NC(=O)Nc2cccc(Cl)c2)cc1C`: the growth inhibition in assay [1] was -0.1%; in assay [2] it was 5.05%; in assay [3], -4.95%; in assay [4], -17.2%; in assay [5] it was 5.1%; in assay [6], -16.6%.

On to `COc1ccc2c(=O)c([Se]c3coc4cc(OC)ccc4c3=O)coc2c1`, for which the growth inhibition in assay [1] is 7.2%; in assay [2], -17.1%; in assay [3] it was 3.15%; in assay [4], -52.5%; in assay [5] it was -23.1%; in assay [6] it was 3.25%.

In the case of `CC(C)C(Nc1ncnc2nc[nH]c12)C(=O)O` (stereo unspecified), the growth inhibition in assay [1] was -25.6%; in assay [2] it was -15.2%; in assay [3] it was -6.65%; in assay [4], -35.2%; in assay [5], -23.2%; in assay [6] it was -16.9%.

In the case of `COc1cc(/C=N/NC(=O)C(=O)N/N=C/c2cc(OC)c(OC)c(OC)c2)cc(OC)c1OC`, the growth inhibition was -20.4% in assay [1]; -34.1% in assay [2]; -24.7% in assay [3]; 3.9% in assay [4]; -20% in assay [5]; -21.1% in assay [6].

Turning to `CN(/N=C/c1ccccn1)C1=NCCCN1`, the growth inhibition in assay [1] is -20.2%; in assay [2] it was -22%; in assay [3], -23%; in assay [4], 5.35%; in assay [5] it was -5.4%; in assay [6] it was -27%.

`COC1C2C[C@@H](O)CCC2C(C(=O)OCCl)C[C@H]1O` (stereo partly specified): the growth inhibition was -12.4% in assay [1]; -6.9% in assay [2]; -11% in assay [3]; -27.2% in assay [4]; -10.6% in assay [5]; -30.2% in assay [6].

For `CN1CCC(O)(/C=C\C2(O)CCN(C)CC2)CC1`, the growth inhibition was -10.9% in assay [1]; 21.7% in assay [2]; 20.1% in assay [3]; -3.95% in assay [4]; 3.65% in assay [5]; -22.1% in assay [6].

With `COC1=CC(=O)c2ccccc2C1(CCC=C(C)C)C1=NC(C)(C)CO1` (stereo unspecified), the growth inhibition in assay [1] is -27%; in assay [2], -11.6%; in assay [3] it was 7.75%; in assay [4] it was 5.65%; in assay [5], -8.6%; in assay [6] it was -11.6%.

Take `CC(C)C(O)C(C)N` (stereo unspecified): the growth inhibition in assay [1] is 1.4%; in assay [2], -5.9%; in assay [3] it was 0.7%; in assay [4] it was 4.9%; in assay [5] it was 3.2%; in assay [6], 3.5%.

`COc1nc2cc3c(cc2n2cccc12)oc1ccccc13`: the growth inhibition in assay [1] is 11.9%; in assay [2] it was 7.5%; in assay [3] it was -4%; in assay [4], 12.2%; in assay [5], -1.75%; in assay [6] it was -2.65%.

Regarding `CN(C)c1ccc(C2N(C)CCN2C)cc1`, the growth inhibition in assay [1] is -10.4%; in assay [2] it was 6.85%; in assay [3] it was 9.85%; in assay [4] it was -1.8%; in assay [5], -7.5%; in assay [6], -12.8%.

For `Cc1ccc(C)n1-c1ccc(OCC(N)=O)cc1`, the growth inhibition in assay [1] was 16.3%; in assay [2] it was 16.1%; in assay [3], 12.7%; in assay [4] it was -15.7%; in assay [5] it was 12.6%; in assay [6], 13.9%.

Turning to `CCN(CC)C1Oc2cc3c(cc2C(c2cccc(OC)c2O)C1C)OCO3` (stereo unspecified), the growth inhibition in assay [1] is 21.1%; in assay [2] it was -0.15%; in assay [3] it was 22.8%; in assay [4], 21.7%; in assay [5] it was 15.2%; in assay [6], -1.4%.

Consider `Nc1ccccc1C(=O)/C=C/c1c(O)ccc2ccccc12`, for which the growth inhibition in assay [1] is 29.6%; in assay [2], 9.5%; in assay [3], 10.2%; in assay [4], 15.9%; in assay [5], 21.1%; in assay [6], 34.3%.
